Assay outcomes: PubChem BioAssay, Johns Hopkins Ion Channel Center
KCNQ2 pot: potentiators of rat KCNQ2 potassium channel. O88943. CHO-K1 KCNQ2, FluxOR thallium flux fluorescence; stronger effect = higher value. B-score at 10 µM. 0.54% of 310,000 active. AID 2239;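 active = fluorescence ratio B-score at least 3 SD of library B-scores, with initial fluorescence B-score within 3 of them, cut at about 5.3 in these data; same plate scores as AID 2156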;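 also: B-score of peak minus minimum over baseline fluorescence ratio after K+ and Tl+ stimulus; positive B-score means potentiation of KCNQ2 with more thallium influx and brighter signal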
Target sequence (O88943 whole entry, looked up): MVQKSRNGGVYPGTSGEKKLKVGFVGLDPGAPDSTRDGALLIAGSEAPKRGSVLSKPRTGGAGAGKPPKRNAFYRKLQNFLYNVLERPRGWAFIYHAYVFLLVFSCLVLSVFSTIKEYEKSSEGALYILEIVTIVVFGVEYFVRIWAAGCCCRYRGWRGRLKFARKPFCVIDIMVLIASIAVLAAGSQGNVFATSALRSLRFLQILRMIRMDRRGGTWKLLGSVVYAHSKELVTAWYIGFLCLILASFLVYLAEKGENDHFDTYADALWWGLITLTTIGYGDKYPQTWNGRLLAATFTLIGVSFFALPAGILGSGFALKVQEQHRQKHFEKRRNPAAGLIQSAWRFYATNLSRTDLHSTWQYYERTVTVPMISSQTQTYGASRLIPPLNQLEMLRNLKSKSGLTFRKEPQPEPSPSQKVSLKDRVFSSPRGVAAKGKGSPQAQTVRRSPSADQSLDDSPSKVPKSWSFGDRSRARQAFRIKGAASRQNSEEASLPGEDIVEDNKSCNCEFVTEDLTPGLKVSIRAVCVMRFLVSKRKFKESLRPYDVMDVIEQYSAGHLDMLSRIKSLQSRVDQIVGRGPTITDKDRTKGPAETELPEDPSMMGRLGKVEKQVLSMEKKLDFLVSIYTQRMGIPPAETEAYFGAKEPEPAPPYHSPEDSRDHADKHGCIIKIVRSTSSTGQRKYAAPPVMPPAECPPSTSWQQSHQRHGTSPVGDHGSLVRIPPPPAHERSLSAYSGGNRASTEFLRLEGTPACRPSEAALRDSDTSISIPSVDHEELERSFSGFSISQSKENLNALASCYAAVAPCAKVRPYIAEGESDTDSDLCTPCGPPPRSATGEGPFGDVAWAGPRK
KCNQ2 block: inhibitors of rat KCNQ2 potassium channel. O88943. CHO-K1 KCNQ2, FluxOR thallium flux, 20 min; stronger effect = lower value. B-score at 10 µM. 1.1% of 310,000 active. AID 2156;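 active = fluorescence ratio B-score at most minus 3 library SDs, with starting brightness B-score within 2 library SDs, cut at about -5.5 in these data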
A number is an active result; – = inactive; · = not tested or not shown; ! = repeats disagree. A selection: hits, their analogues and other compounds. The true share with any hit is near 1.6%.

SMILES	KCNQ2 pot	KCNQ2 block
COc1ccc(CCNC(=O)c2cc(C(=O)c3cc(C)ccc3O)cn(CCc3ccc(OC)cc3)c2=O)cc1	–	-7.3
Cc1ccc(-n2c(C)nnc2SCC(=O)NC2CCCC2)cc1	·	–
COc1ccc(CN(C(=O)c2ccco2)c2ccccc2)cc1	–	–
Cc1ccc(SC[C@H](Cc2ccccc2)N2CCN(CC(C)C)CCC2=O)cc1	·	–
COc1ccccc1N1CCN(c2nc(C)cc(C)c2C#N)CC1	–	-5.9
CCC(Oc1ccc(Br)cc1)C(=O)N1CCN(c2ncccn2)CC1 (stereo not drawn)	·	–
Cc1ccc(S(=O)(=O)NCc2ccccc2)cc1C(=O)N1CC(C)CC(C)C1 (stereo not drawn)	–	-6
O=C(Nc1ccccc1N1CCOCC1)C1(c2ccc(Cl)cc2)CCC1	–	-6.49
CCOC(=O)c1cccc(NC(=O)CC2Oc3ccccc3NC2=O)c1 (stereo not drawn)	·	–
CCC1(CC)C(=O)C2=C3C1[C@H](C(=O)OC)C=C(C(=O)OC)C[C@H]3n1c(=O)n(C)c(=O)n1[C@H]2C (stereo partly drawn)	–	–
COc1ccccc1/C=C/C(=O)NC(=S)NCC1CCCO1 (stereo not drawn)	–	-7.08
OCCC1CN(CC2CCCCC2)CCN1C1CCCC1 (stereo not drawn)	–	–
Cc1cc(C)c(C(=O)NC2CCCc3c2cnn3-c2cccc(C)c2C)o1 (stereo not drawn)	–	-6.6
COc1ccc(C(=O)CCc2ccccc2)c(O)c1	·	–
CC1=CC(C)(C)N(C(=O)CCl)c2cc(C)ccc21	·	–
Cc1ccc(OC(=O)C(C)c2cccc(C(=O)c3ccccc3)c2)cc1 (stereo not drawn)	·	–
O=C(Nc1ccccc1Br)c1ccccc1-c1ccccc1	·	–
CC[N+]1(CC)CC2=Cc3c(ccc4ccccc34)C(C)C2C1 (stereo not drawn)	·	–
O=C(O)CCCCCNC(=O)c1cccc(Br)c1	·	–
COc1ccccc1C1c2ccc3ccccc3c2Oc2ncn(CCN(C)C)c(=N)c21 (stereo not drawn)	·	–
COc1cc(C=C(c2nc3ccccc3s2)c2nc3ccccc3s2)ccc1O	–	-5.97
N#CC1(NC(=O)CN2c3cccc4cccc(c34)S2(=O)=O)CCCCC1	–	–
O=C(c1ccc(F)cc1)N1CCC(C(=O)N2CCN(S(=O)(=O)c3cccc(Cl)c3)CC2)CC1	–	–
CC(=O)N1C(C)(C)CC(=NOC(=O)c2ccc(C)cc2)CC1(C)C	·	–
COc1ccnc2c1c(=O)n(Cc1ccc(Cl)cc1Cl)c(=O)n2C	–	-5.9
SMILES	KCNQ2 pot	KCNQ2 block
COc1ccc2c(C)c(C(=O)N3CCN(Cc4ccccc4)CC3)oc2c1	–	-6.2
CCn1c(-c2cc(-c3ccccc3OC)nc3ccccc23)n[nH]c1=S	–	-7.2
NC(N)=N/N=C/c1ccccc1	·	–
COc1cc2c(cc1OC)C(c1ccccc1)N(C(=O)C(C)(C)C)CC2 (stereo not drawn)	·	–
S=C1N(c2ccccc2)C(c2ccc(Cl)cc2)N2CCCN12 (stereo not drawn)	·	–
CCc1ccc(OCC(=O)N2CCN(c3ccccn3)CC2)c(Br)c1	–	–
O=C1CC(NS(=O)(=O)c2ccccc2)CN1c1ccc2c(c1)OCCO2 (stereo not drawn)	–	–
O=c1cnnc(N/N=C/C2CC=CCC2)[nH]1 (stereo not drawn)	–	–
O=C1NC(Cc2c[nH]c3ccccc23)C(=O)N1Cc1ccc(CN2C(=O)NC(Cc3c[nH]c4ccccc34)C2=O)cc1 (stereo not drawn)	–	–
CN(C)Cc1c(O)ccc2ccccc12	·	–
CCCCCn1c2c(c(=N)c3ccccc31)CCC2	–	–
CC1(C)CC(=O)C2=C(C1)OC1=C(C2)C(=O)CC(C)(C)C1	–	-6
Oc1c(CN2CCN(c3ccccc3)CC2)cc(Br)c2cccnc12	–	–
COC(=O)C(NC(C)=O)(Nc1ccc(C)cn1)C(F)(F)F (stereo not drawn)	–	–
CCN1CCCC1CN(Cc1cc2ccc(C)cc2[nH]c1=O)C(=S)Nc1cccc(OC)c1 (stereo not drawn)	–	–
COc1ccccc1C(CNC(=O)c1cc(C)nc2ccccc12)N(C)C (stereo not drawn)	–	–
CCn1c(SCc2ccccc2Cl)nc2ccccc21	–	-6.6
CCN(CC)S(=O)(=O)c1cccc(C(=O)NC(Cc2c[nH]c3ccccc23)c2nnc3n2CCC3)c1 (stereo not drawn)	–	–
Cc1ccc2c(c1)N(S(=O)(=O)c1ccc(F)cc1)C(C(C)(C)C)CO2 (stereo not drawn)	–	-6.9
CCN(CC)CC(O)CN(c1ccccc1)S(=O)(=O)c1ccc2ccccc2c1 (stereo not drawn)	–	–
COc1ccccc1NC(=O)C(=O)NCC(c1ccco1)N1CCc2ccccc2C1 (stereo not drawn)	·	–
COC(=O)N1C/C=C\C(c2ccc(OC)cc2)N(Cc2ccc(F)cc2)C(=O)C1 (stereo not drawn)	–	–
CC(C)C(NC(=O)c1ccccc1F)C(=O)NCc1ccccc1 (stereo not drawn)	·	–
Cc1ccc(C)c2nc(SCC(=O)N3CCCc4ccccc43)c(C#N)cc12	–	-7.74
COc1ccc(N2C3=C(CC4=C2CC(C)(C)CC4=O)C(=O)CC(C)(C)C3)cc1	–	-10.4
SMILES	KCNQ2 pot	KCNQ2 block
CCOC(=O)[C@@H]1[C@H]2COc3ccc(Br)cc3[C@@H]2N2C(=O)N(c3ccc(C(F)(F)F)cc3)C(=O)[C@]12C	·	–
CCOc1ccc(OCC)c(NC(=O)CN2CCN(c3cccc(C)c3)CC2)c1	–	–
O=C(NC(=S)NC1CCS(=O)(=O)C1)c1ccccc1Br (stereo not drawn)	–	–
CC(=O)c1c(C)nc2ccc(Br)cc2c1-c1ccccc1	–	-7.8
COc1cc(Br)c(/C=C/c2ccc3cccc(O)c3n2)cc1OC	–	–
CC1Sc2ccc(C(=O)Nc3ccccc3OC(F)F)cc2NC1=O (stereo not drawn)	–	–
COc1ccc(OCCC(=O)NCCN2CCOCC2)cc1	·	–
O=C1C(Cl)=C(NS(=O)(=O)c2ccc([N+](=O)[O-])cc2)C(=O)c2ccccc21	–	-5.96
O=C(CCC1CCCC1)Nc1ccccc1-c1ccccc1	23	–
CC(=O)N1c2ccc3ccccc3c2C(C)CC12CCCCC2 (stereo not drawn)	–	-6.63
CCCCn1c(N)c(N(CC(C)C)C(=O)C2CCCN(C(=O)c3ccc(Cl)cc3)C2)c(=O)[nH]c1=O (stereo not drawn)	·	–
O=S(=O)(NCC1(N2CCOCC2)CCCCC1)c1ccc(Cl)cc1C(F)(F)F	·	–
CC(NC(=O)/C=C/c1ccc(Br)cc1)c1ccccc1 (stereo not drawn)	–	–
COc1ccc(C)cc1NC(=O)C(OC(=O)CNC(=O)c1ccc(Br)cc1)c1ccccc1 (stereo not drawn)	·	–
CN1CCN(c2oc(-c3ccccc3)nc2S(=O)(=O)c2ccc(Br)cc2)CC1	–	–
CCOc1cc(CNCCCN2CCOCC2)cc(Br)c1OCc1ccccc1Cl	–	-5.9
Cc1c(CN2CCC(n3nccc3NC(=O)C3CCOC3)CC2)[nH]c2ccccc12 (stereo not drawn)	–	–
Cc1n[nH]c(=O)c2c(NC(=O)CSc3nn(-c4ccccc4)c(=S)s3)oc(C)c12	–	–
COc1cccc(-n2cnc3sc(C)cc3c2=O)c1	–	–
S=c1[nH]nc(COc2ccccc2)n1/N=C/c1c(Cl)cccc1Cl	·	–
O=S(=O)(NCCSCc1c(Cl)cccc1Cl)c1ccc2c(c1)OCCO2	–	-6.85
COc1ccc(CNc2ncc(-c3ccc(F)cc3)n2C)c2ccccc12	–	-6.2
C(=C\c1ccccc1)/CSc1nnc(-c2ccccc2)n1Cc1ccco1	–	-5.93
